Morphology score data for 6 compounds are collected here from the supplement of paper PMC13380429.

The test system of the test is Vero E6 infected with SARS-CoV-2. The experiment in a line: morphology score (similarity to uninfected cells); higher = more like uninfected cells. The conditions noted are these: 24 h.
`O=C(NOCC(O)CO)c1cc(Br)c(F)c(F)c1Nc1ccc(I)cc1F` (stereo unspecified) (0.833333 µM) had a morphology score of -0.0489.

`CC(C)(C)c1cc(C(=O)/C(C#N)=N/Nc2cccc(Cl)c2)no1` (10 µM) showed a morphology score of -0.0513.

In turn, `CC[C@H](C)C(=O)O[C@H]1C[C@@H](C)C=C2C=C[C@H](C)[C@H](CC[C@@H]3C[C@@H](O)CC(=O)O3)[C@H]21` [lovastatin] (10 µM) had a morphology score of 0.0359.

`CO[C@@]1(NC(=O)Cc2cccs2)C(=O)N2C(C(=O)O)=C(COC(N)=O)CS[C@@H]21` [cefoxitin] (10 µM) came in with a morphology score of 0.228.

Consider `CC(C)/N=c1\cc2n(-c3ccc(Cl)cc3)c3ccccc3nc-2cc1Nc1ccc(Cl)cc1` [clofazimine] (10 µM), for which the morphology score is 0.422.

Regarding `CN(C)CCn1nnnc1SCC1=C(C(=O)O)N2C(=O)[C@@H](NC(=O)Cc3csc(N)n3)[C@H]2SC1` [cefotiam] (10 µM), the morphology score worked out at 0.212.
